From PubChem BioAssay
Compounds with a hit are over-represented: about 3.5% of the library has one in this group of screens.
GPR151 ag: activators of human GPR151, primary screen, cell-based, PathHunter beta-arrestin, luminescence | G-protein coupled receptor 151 (Homo sapiens), Q8TDV0 | PathHunter beta-arrestin GPR151 cells | activation, % at 11.2 µM | actives 1% (n = 650,000) | AID 1508602, 2020; in the data active = activation above about 4.9%;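 note: 0% = median of compound wells and 100% = cells with positive control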
TEAD-YAP block: TEAD-YAP interaction inhibition, primary screen, TEAD-YAP interaction inhibitor project, luminescence, HEK-TIYL cells; TEAD-Gal4/YAP UAS-luciferase luminescence; actives 1.4% (n = 640,000); inhibition, % at 9.12 µM; in the data active = inhibition above about 32%;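 note: 0% = median of test compound wells and 100% = reference inhibitor wells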
FBW7 act: FBW7 E3 ligase activators, primary screen, biochemical, AlphaScreen, human; actives 0.13% (n = 650,000); AID 1259310, 2017; F-box/WD repeat-containing protein 7 (Homo sapiens), Q969H0; AlphaScreen FBW7–phospho-cyclin E peptide binding, activator screen; normalized activity (activation), % at 26.1 µM; in the data active = normalized activity above about 1.9%;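 note: purified mutant Fbw7 with reduced substrate affinity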
MITF inh: MITF inhibitors, primary screen, biochemical, AlphaScreen, human. AlphaScreen MITF homodimerization, bead proximity signal. inhibition, % at 2.6 µM. actives 0.91% (n = 650,000). AID 1259374, 2018; in the data active = inhibition above about 50%;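 note: 0% = vehicle wells with protein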
Target sequence (O75030 whole entry, looked up): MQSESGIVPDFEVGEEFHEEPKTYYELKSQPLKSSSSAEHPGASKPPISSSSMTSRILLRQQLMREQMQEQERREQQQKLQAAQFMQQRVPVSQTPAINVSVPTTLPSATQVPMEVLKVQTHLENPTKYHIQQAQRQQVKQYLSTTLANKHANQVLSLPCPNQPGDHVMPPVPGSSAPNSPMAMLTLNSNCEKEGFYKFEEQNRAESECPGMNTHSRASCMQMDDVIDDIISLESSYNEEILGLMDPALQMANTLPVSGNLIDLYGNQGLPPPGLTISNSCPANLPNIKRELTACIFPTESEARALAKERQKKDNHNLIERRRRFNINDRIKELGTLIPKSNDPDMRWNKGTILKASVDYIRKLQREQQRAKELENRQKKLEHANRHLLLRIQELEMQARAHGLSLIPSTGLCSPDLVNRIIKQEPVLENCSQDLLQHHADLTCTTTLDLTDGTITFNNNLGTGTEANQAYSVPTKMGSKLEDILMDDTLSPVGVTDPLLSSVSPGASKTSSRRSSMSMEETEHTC
MITF inh conf: MITF inhibitors, retest of hits, confirmation, biochemical, AlphaScreen, triplicate; shares compounds with MITF inh; AlphaScreen MITF homodimerization, biotin/His-MITF beads; inhibition, % at 2.6 µM; actives 16% (n = 4,700);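 active = inhibition above a cutoff derived from the DMSO control wells, cut at about 28% in these data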;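 note: 0% = MITF dimer wells with DMSO only; inhibitors lower the bead chemiluminescence by keeping MITF from dimerizing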
AlphaScreen intf2: AlphaScreen optical interference compounds, counter-screen for MITF inhibitor project, biochemical, triplicate. inhibition, % at 2.6 µM. LysRS AlphaScreen counterscreen, signal interference. shares compounds with MITF inh. actives 7.6% (n = 4,700);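 active = inhibition above a cutoff derived from the DMSO control wells, cut at about 30% in these data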
The depositor's hits bear a star; . = no result given.

SMILES	GPR151 ag	TEAD-YAP block	FBW7 act	MITF inh	MITF inh conf	AlphaScreen intf2
CCOC(=O)C1CCCN(Cc2ccc(OC)cc2)C1 (stereo unspecified)	0	7	0	52*	-5	0
CC(NCc1ccc([N+](=O)[O-])cc1)C1COc2ccccc2O1 (stereo unspecified)	0	-6	0	62*	-12	-6
Nc1ccc2nc(-c3ccc(Cl)cc3)[nH]c2c1	-4	-54	1	17	.	.
CCCN1C(=O)C(C)(C)COc2ccc(NC(=O)CCc3ccccc3)cc21	-1	-7	2	7	.	.
O=C(CC1OC(=O)C(Br)=C1Br)CC1OC(=O)C(Br)=C1Br (stereo unspecified)	-1	1	-1	74*	14	2
c1ccc2c(OCCOCCNCCN3CCOCC3)cccc2c1	1	6	0	52*	7	21
CC(=O)N(C)c1ccc(OCC(O)CN2CCN(C)CC2)cc1 (stereo unspecified)	-2	-3	0	60*	14	18
CCN1CCN(CCOCCOc2ccc(I)cc2)CC1	1	9	1	81*	5	15
O=C(NCc1cccc(C(F)(F)F)c1)c1ccnc(Nc2ccc(N3CCOCC3)cc2)c1	1	11	0	-6	.	.
C#CCN(C)C(=O)c1cnc2sc(C)cn2c1=O	0	-1	0	57*	12	8
O=C(COc1ccc2ccccc2c1)NNC(=O)c1ccc(Cl)cc1	0	-4	0	4	.	.
CN(C)c1ccc(NC2=CC(=O)N(CCc3ccccc3)C2=O)cc1	2	3	0	2	.	.
O=[N+]([O-])c1ccccc1/C=C/CN1CCN(Cc2ccc3c(c2)OCO3)CC1	0	10	0	59*	-2	0
Cc1ccc(CNC(=O)CCc2nnc(C3(c4ccc(Cl)cc4)CCC3)o2)s1	1	-4	0	5	.	.
CCOCCOC(=O)C1=C(C)NC2=C(C(=O)CC(c3ccc(Cl)cc3)C2)C1c1cccc(O)c1 (stereo unspecified)	-1	5	0	-23	.	.
CCCCNC(=O)c1sc2nc(C)nc(N(C)c3ccc(C(C)C)cc3)c2c1C	5	-5	0	-8	.	.
CCOC(=O)C1CCN(Cc2ccc(O)c3ncccc23)CC1	0	55*	-2	72*	114*	100*
CCOc1ccc(/C=C/C(=O)Nc2ccc(N3CCOCC3)cc2)cc1	0	13	0	87*	7	14
COC(=O)c1ccccc1OCCCOc1ccc(C)cc1OC	-2	-12	0	13	.	.
O=C(CN1CCN(C(=O)c2c(F)cccc2Cl)CC1)c1ccco1	3	-7	0	8	.	.
CCN(C(=O)c1cc2c(=O)n3cccc(C)c3nc2n1C)c1ccccc1	0	12	1	53*	-3	8
CCOc1cc(CN2CCN(Cc3ccccc3C)CC2)ccc1OC	1	2	0	52*	2	15
CC1CCC(N2CCN(Cc3cccc([N+](=O)[O-])c3)CC2)CC1 (stereo unspecified)	0	-6	0	60*	2	0
O=C(Nc1cccc(-c2ccc(N3CCCCCC3)nn2)c1)c1cccs1	-1	-42	0	-6	.	.
COc1ccc(CN2CCC(N3CC(C)OC(C)C3)CC2)cc1OC (stereo unspecified)	0	1	0	63*	-7	1
O=C1CCCN1CCCNc1nc(NCCCN2CCCC2=O)c2ncn(CCN3CCCC3=O)c2n1	-2	-9	0	10	.	.
CCC(C)c1ccccc1OCCCNCCOC (stereo unspecified)	0	1	0	13	.	.
COc1cc(Nc2nc(NCCN3CCOCC3)nc3c2ncn3-c2ccsc2)cc(OC)c1OC	-1	6	0	2	.	.
COc1ccc(N2CCN(CC(O)COC(C)(C)C)CC2)cc1 (stereo unspecified)	0	-6	0	46	.	.
CCCN1CCN(c2ncnc3sc(C(=O)Nc4ccc(F)cc4Cl)c(C)c23)CC1	1	-28	0	-3	.	.
